Reference: PubChem BioAssay (NCI)
The panel holds about 83,000 compounds, 20% with a hit somewhere; the sample as a whole holds those more often.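 Negative percent growth values reflect cell death: -40 means 40% of the cells present at the start died, and -100 means all died.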 Activity calls are given as the source filed them. The calls were made as follows: active = growth percent below 10; inactive = the rest.

Test system: MDA-MB-468 breast
Experiment: NCI-60 one-dose screen, 48 h (100 = growth as untreated, 0 = no growth, -100 = all killed)
Details: 10 µM unless noted

SMILES	growth
O=C(/C=C/c1ccccc1)c1cccc2ccccc12	-2.6% (active)
O=S(=O)(OCCO)c1ccccc1	97% (inactive)
COC(=O)c1nc(-c2ccc(C)cc2)oc1Sc1ccc(C)cc1	121% (inactive)
COc1cccc2cc(N(C)c3ncnc4ccccc34)ccc12	-7.56% (active)
Cc1[nH]c(-c2nc3ccccc3[nH]2)c(C)c1C(=O)NNc1ccc(Cl)cc1	84.8% (inactive)
Cc1ccc2c(n1)C(=O)C(Cl)=C(Nc1ccc(N3CCN(C)CC3)cc1)C2=O	-84.6% (active)
C=CC(=O)Nc1cc2c(Nc3ccc(F)c(Cl)c3)ncnc2cc1OCCCN1CCOCC1	-31.5% (active)
Cc1ccc(NC(=O)Nc2nc3ccc([N+](=O)[O-])cc3s2)cc1	-15.6% (active)
N#C/C(=C/C=C/c1cccc(Cl)c1)S(=O)c1ccccc1 (stereo not given)	-46% (active)
NC(N)=N/N=C/c1ccc(Cl)cc1	44% (inactive)
CCOC(=O)c1nnn(Cc2cc(=O)oc3ccc(O)cc23)c1C	108% (inactive)
O=C1NC(=O)C(c2ccc(Cl)cc2Cl)N1 (stereo not given)	106% (inactive)
O=C1/C(=C(/c2ccccc2)N2CCOCC2)Cc2ccccc21	-19% (active)
COc1ccc(C(C(=O)O)c2ccc(OC)cc2)cc1	113% (inactive)
CC(C)(C)Nc1nc2c(OCCc3ccccc3)cccn2c1-c1ccc([N+](=O)[O-])cc1	-19.5% (active)
O=C(/C(=C/c1ccc([N+](=O)[O-])cc1)SCc1ccc(F)cc1)c1ccc(Cl)cc1	76.4% (inactive)
COc1cccc2cc(-c3cc4ccccc4[nH]3)/c(=N/C(=S)Nc3ccccc3)oc12	79.1% (inactive)
CCN1CCN(c2nc(C)cc(N(CCNc3ccnc4cc(Cl)ccc34)Cc3ccc4c(c3)OCO4)n2)CC1	-65.3% (active)
COc1cc(/C=C/C(=O)c2ccc(N3CCN(C)CC3)cc2)ccc1F	35% (inactive)
CN(C)CC(C)(C)C(=O)/C=C/c1ccccc1	-49% [25 µM] (active)

SMILES	growth
COc1cc(C2C3=C(COC3=O)Nc3c2ccc2c3CCCC2)cc2c1OCO2 (stereo not given)	-6.39% (active)
CCCCCCCCCCN1CC2CCCCC2C1 (stereo not given)	54.7% (inactive)
CCN=Cc1c(O)c(O)c(C(C)C)c2cc(C)c(-c3c(C)cc4c(C(C)C)c(O)c(O)c(C=NCC)c4c3O)c(O)c12	55.7% (inactive)
Nc1ccccc1SC(CC(=O)c1ccccc1)c1c(Cl)cccc1Cl (stereo not given)	64.7% (inactive)
COc1cc(NS(=O)(=O)C(C)C)cc(-c2cc(-c3ccc(N4CCNCC4)cc3)cnc2N)c1	92.2% (inactive)
CC(C)=C[C@@H]1c2c(c3ccccc3n(C)c2=O)O[C@H]2c3c(c4ccccc4n(C)c3=O)OC(C)(C)[C@@H]12	61.4% (inactive)
c1ccc(-c2cn3c(ccc4ccccc43)n2)cc1	30.6% (inactive)
C(=N\Nc1nnc2n1N=C(c1ccccc1)CS2)/c1ccc(OCc2ccccc2)cc1	88.9% (inactive)
O=C1/C(=C/c2ccc3c(c2)OCO3)SC(=S)N1C1c2ccccc2Oc2ccccc21	90.4% (inactive)
NC1N=C(SCC(=O)N2CCN(c3cc4c(cc3F)c(=O)c(C(=O)O)cn4C3CC3)CC2)NC(=O)/C1=C/c1ccc(Cl)cc1 (stereo not given)	111% (inactive)
CCC(CC)NCC(C)(C)O	104% (inactive)
O=C(NCc1ccco1)C1CN(c2ccc(Cl)cc2)N(c2ccc(Cl)cc2)C1=O (stereo not given)	42.4% (inactive)
N#Cc1c(-c2ccc(F)cc2)n2c(nc1=O)SC(=O)C2=O	94.5% (inactive)
CN(C)c1nc(N)c2nccnc2n1	115% (inactive)
Clc1ccc(C2=NN=C3C(Cc4ccccc4)=Nc4ccccc4N3C2)cc1	84.7% (inactive)
O=C(N/N=C\c1cc(Br)cc(Br)c1O)N/N=C/c1cc(Br)cc(Br)c1O	57.7% (inactive)
CCC(C)(C)c1cc(O)c(C(C)(C)CC)cc1O	-2.33% (active)
CCN(CC)Cc1cc(Nc2ccnc3cc(Cl)ccc23)ccc1OC	93.6% (inactive)
CC(C)NC(=O)OCc1c(COC(=O)NC(C)C)c(-c2ccc(Cl)cc2)n2c1CCC2	-8.97% (active)
CN1CCN(C2=Nc3ccccc3Oc3ccc(Cl)cc32)CC1	100% (inactive)
